The source of these data is PubChem BioAssay (NCI).

What all share (experiment): NCI-60 one-dose screen, 48 h (100 = growth as untreated, 0 = no growth, -100 = all killed)
In one experiment the test system is A549/ATCC NSCLC. Conditions: 10 µM unless noted.
Another experiment deals with COLO 205 colon. Particulars: 10 µM.
The subject of the next experiment is RXF 393 renal. Conditions: 10 µM unless noted.
Another experiment has as its system UACC-257 melanoma. Conditions: 10 µM unless noted.
The test system of a further experiment is HT29 colon. Particulars: 10 µM unless noted.
For a further experiment, the system named is U251 CNS. Conditions: 10 µM unless noted.
Another experiment concerns SK-MEL-2 melanoma. Particulars: 10 µM unless noted.
A further experiment has as its system SN12C renal. Particulars: 10 µM unless noted.
The test system of another experiment is CAKI-1 renal. Conditions: 10 µM unless noted.
The subject of a further experiment is A498 renal. Conditions: 10 µM unless noted.
The test system of another experiment is HL-60(TB) leukemia. Conditions: 10 µM unless noted.
Another experiment concerns OVCAR-8 ovarian. Conditions: 10 µM unless noted.
In a further experiment the test system is OVCAR-4 ovarian. Particulars: 10 µM unless noted.
The next experiment concerns SK-OV-3 ovarian. Conditions: 10 µM unless noted.
In the next experiment the test system is HS 578T breast. Conditions: 10 µM unless noted.
In a further experiment the test system is T-47D breast. Particulars: 10 µM unless noted.
The test system of another experiment is BT-549 breast. Conditions: 10 µM.
A further experiment concerns MDA-MB-435 melanoma. Conditions: 10 µM unless noted.
The test system of the next experiment is UO-31 renal. Conditions: 10 µM unless noted.
Another experiment relates to MALME-3M melanoma. Particulars: 10 µM unless noted.

The panel holds about 83,000 compounds, 20% with a hit somewhere; the sample as a whole holds those more often.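 Percent growth is the endpoint: 0 to 100 indicates growth inhibition (40 means 60% inhibition), 0 means no net growth, and negative values indicate cell death.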 Values without a mark were called inactive. Active and inactive are the calls of the source. How the source made its calls: active means growth percent below 10; inactive means the rest.

In the case of `Cc1cccc(N=C2c3cc([N+](=O)[O-])ccc3-c3c2cc([N+](=O)[O-])cc3[N+](=O)[O-])c1`, the growth is 72.1% with A549/ATCC NSCLC; 98.5% in the experiment on COLO 205 colon; 72.2% with RXF 393 renal; 90.8% in the experiment on UACC-257 melanoma; 21.3% in the experiment with HT29 colon; 40.3% with U251 CNS. Also, the growth with SK-MEL-2 melanoma is 12.1%; in the experiment with SN12C renal, 26.4%; with CAKI-1 renal, 67.8%; in the experiment with A498 renal, 74.5%; with HL-60(TB) leukemia, 46.7%; in the experiment on OVCAR-8 ovarian it was 64.5%. Besides, the growth with OVCAR-4 ovarian is 71.3%; in the experiment with SK-OV-3 ovarian, 119%; in the experiment on HS 578T breast, 101%; with T-47D breast it was -25.1% (active); in the experiment on BT-549 breast it was 81.8%; with MDA-MB-435 melanoma, 45%.
Consider `Oc1ccc(Br)cc1CN1CCN(Cc2ccc(Cl)cc2)CC1`, for which the growth was 62.3% with A549/ATCC NSCLC; 71.1% in the experiment on COLO 205 colon; 76.7% with RXF 393 renal; 86.7% with UACC-257 melanoma; 70.2% in the experiment with HT29 colon; 48.9% in the experiment with U251 CNS. Moreover, the growth in the experiment on SK-MEL-2 melanoma is 88.2%; in the experiment on UO-31 renal it was 47.4%; in the experiment with CAKI-1 renal, 59.5%; in the experiment on A498 renal, 105%; in the experiment on HL-60(TB) leukemia it was 47.5%; in the experiment on OVCAR-4 ovarian, 65.5%. In addition, the growth in the experiment with SK-OV-3 ovarian is 101%; with HS 578T breast it was 80.9%; in the experiment with T-47D breast, 65.1%; with BT-549 breast it was 86.3%; in the experiment on MDA-MB-435 melanoma, 12.8%.
For the compound `CC12CC[C@H](O)C=C1/C(=N/O)CC1C2CCC2(C)C1CC[C@@H]2O` (stereo partly drawn), the growth was 103% in the experiment with A549/ATCC NSCLC; 115% in the experiment on COLO 205 colon; 80.3% in the experiment on MALME-3M melanoma; 104% in the experiment with RXF 393 renal; 111% in the experiment with UACC-257 melanoma; 98% in the experiment on HT29 colon. For the same compound, the growth in the experiment with U251 CNS was 105%; with SK-MEL-2 melanoma, 99.2%; in the experiment on SN12C renal, 104%; with UO-31 renal, 66.2%; in the experiment with CAKI-1 renal, 84%; in the experiment on OVCAR-8 ovarian, 107%. Also, the growth in the experiment on SK-OV-3 ovarian is 95%; in the experiment on T-47D breast, 77.6%; in the experiment with BT-549 breast, 85%; in the experiment on MDA-MB-435 melanoma, 90.7%.
In the case of `CCC(C)(C)O`, the growth in the experiment with A549/ATCC NSCLC was 108%; with COLO 205 colon, 110%; in the experiment with MALME-3M melanoma, 110%; in the experiment on RXF 393 renal, 111%; in the experiment with UACC-257 melanoma it was 119%; in the experiment on HT29 colon, 109%. Further, the growth was 108% with U251 CNS; 98.8% in the experiment with SN12C renal; 93.8% in the experiment on UO-31 renal; 93.6% in the experiment on CAKI-1 renal; 83.1% in the experiment on A498 renal; 86.4% in the experiment with HL-60(TB) leukemia. The growth in the experiment on OVCAR-8 ovarian was 108%; in the experiment on OVCAR-4 ovarian it was 111%; with SK-OV-3 ovarian, 118%; in the experiment on HS 578T breast, 105%; with T-47D breast, 107%; with BT-549 breast, 110%. For the same compound, in the experiment on MDA-MB-435 melanoma, the growth is 92.3%.
For `COc1c(O)c2c3c(c1OC)-c1ccccc1CC3N(C)CC2` (stereo not drawn), the growth in the experiment with A549/ATCC NSCLC was 103%; in the experiment with MALME-3M melanoma it was 105%; in the experiment on RXF 393 renal it was 133%; in the experiment on UACC-257 melanoma it was 103%; in the experiment with HT29 colon, 110%; in the experiment with U251 CNS it was 99.1%. Further, the growth in the experiment on SN12C renal is 99.9%; in the experiment with UO-31 renal it was 89.9%; with CAKI-1 renal, 94.3%; in the experiment with A498 renal, 116%; in the experiment on HL-60(TB) leukemia, 112%; in the experiment with OVCAR-8 ovarian it was 110%. The growth is 120% in the experiment on OVCAR-4 ovarian; 94.2% with SK-OV-3 ovarian; 110% with HS 578T breast; 100% in the experiment with T-47D breast; 104% in the experiment on MDA-MB-435 melanoma.
With `COc1ccc(NP2(=O)OCC(C)(N)CO2)cc1` (stereo not drawn), the growth was 93.6% in the experiment with A549/ATCC NSCLC; 109% in the experiment with COLO 205 colon; 97.3% with MALME-3M melanoma; 104% with RXF 393 renal; 97.6% in the experiment with UACC-257 melanoma; 98.7% in the experiment on HT29 colon. The growth was 108% in the experiment on SK-MEL-2 melanoma; 105% in the experiment with SN12C renal; 75.6% with UO-31 renal; 95% in the experiment with HL-60(TB) leukemia; 101% in the experiment on OVCAR-8 ovarian; 110% in the experiment on OVCAR-4 ovarian. For the same compound, the growth in the experiment on SK-OV-3 ovarian is 103%; in the experiment on HS 578T breast it was 109%; with T-47D breast, 78.5%; with BT-549 breast, 77%; in the experiment with MDA-MB-435 melanoma it was 108%.
Take `O=C(O)C1(Br)CC12c1ccccc1-c1ccccc12` (stereo not drawn): the growth in the experiment with A549/ATCC NSCLC is 98.4%; in the experiment on COLO 205 colon it was 115%; with MALME-3M melanoma it was 100%; in the experiment with RXF 393 renal, 99.5%; in the experiment with UACC-257 melanoma it was 94.8%; in the experiment with HT29 colon, 104%. The growth in the experiment on SK-MEL-2 melanoma is 110%; in the experiment on SN12C renal, 107%; in the experiment on UO-31 renal, 82.4%; in the experiment on HL-60(TB) leukemia it was 94%; with OVCAR-8 ovarian it was 99.6%; in the experiment with OVCAR-4 ovarian, 107%. The growth in the experiment on SK-OV-3 ovarian is 101%; in the experiment on HS 578T breast, 110%; with T-47D breast it was 82.5%; with BT-549 breast, 94.9%; in the experiment with MDA-MB-435 melanoma, 108%.
Take `C=CC(O)CN1CC1CC` (stereo not drawn): the growth with A549/ATCC NSCLC is 92.8%; with COLO 205 colon, 114%; in the experiment on MALME-3M melanoma it was 110%; in the experiment on RXF 393 renal, 115%; in the experiment with UACC-257 melanoma, 88.6%; in the experiment on U251 CNS, 93.8%. Moreover, the growth in the experiment with SN12C renal was 99%; in the experiment on UO-31 renal, 86.3%; with A498 renal it was 89.5%; in the experiment with HL-60(TB) leukemia, 101%; in the experiment with OVCAR-8 ovarian, 89.1%; in the experiment on OVCAR-4 ovarian it was 112%. The growth is 107% with SK-OV-3 ovarian; 97.3% with HS 578T breast; 101% in the experiment on T-47D breast; 93.5% with BT-549 breast; 99.1% in the experiment with MDA-MB-435 melanoma.
Consider `Cc1cc(CCl)c(C)cc1CCl`, for which the growth was 55% in the experiment on A549/ATCC NSCLC; 82.9% with MALME-3M melanoma; 93.3% in the experiment on RXF 393 renal; 62.1% in the experiment on UACC-257 melanoma; 40.2% with U251 CNS; 70.1% in the experiment on SK-MEL-2 melanoma. For the same compound, the growth in the experiment with SN12C renal is 30.9%; in the experiment with UO-31 renal, 33.9%; in the experiment on CAKI-1 renal it was 5.81% (active); in the experiment with A498 renal it was 84.6%; in the experiment on HL-60(TB) leukemia it was 15.3%; in the experiment on OVCAR-8 ovarian it was 61.7%. Besides, the growth was 83.4% in the experiment on OVCAR-4 ovarian, 73.9% in the experiment on SK-OV-3 ovarian, 81.7% with HS 578T breast and 68.8% with BT-549 breast.
With `O=c1[nH]c2cc(Cl)ccc2n1C1CCN(CCCC(c2ccc(F)cc2)c2ccc(F)cc2)CC1`, the growth with COLO 205 colon was -88.3% (active); with MALME-3M melanoma, -1.17% (active); in the experiment on RXF 393 renal it was 30.5%; in the experiment on UACC-257 melanoma, -81.4% (active); in the experiment on HT29 colon, -36.9% (active); in the experiment on U251 CNS it was 29.4%. In addition, the growth was 16.8% in the experiment with SK-MEL-2 melanoma; 20.1% with SN12C renal; -48.3% (active) with UO-31 renal; 30% in the experiment with CAKI-1 renal; -90.2% (active) with A498 renal; -70.7% (active) in the experiment on HL-60(TB) leukemia. In addition, the growth in the experiment on OVCAR-4 ovarian was 56.6%; in the experiment with SK-OV-3 ovarian, 78.1%; in the experiment with HS 578T breast, -80.6% (active); in the experiment with T-47D breast, 41.5%; in the experiment with BT-549 breast it was 78.4%; in the experiment with MDA-MB-435 melanoma, 18.2%.
For `O=C1NC(=O)C(=Cc2cn(Cc3cn(Cc4ccc(Cl)cc4Cl)nn3)c3ccccc23)C(=O)N1`, in the experiment with HL-60(TB) leukemia, the growth was 73.8%.
